# Data published in PubChem BioAssay (NCATS).
# Results filed as inconclusive are left out. The source made the active and inactive calls. Unless noted, the call rests on the fitted dose curve; in most records, active means well fitted curve in the direction sought with a large enough effect; inconclusive means small, poorly fitted or top-dose-only effect, or another doubt; inactive means no such curve, though single readings can be large or run the other way.
# Experiments:
# [1] = target: T1, Hexokinase-4 (Homo sapiens) + Glucokinase regulatory protein (Homo sapiens) (UniProt P35557+Q14397); experiment: qHTS assay for inhibitors of recombinant human GCK-GKRP interaction: ADP-Glo assay (AID 743206);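 further: plate controls were DMSO plus enzyme for no effect and no enzyme for full effect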
# T1 sequence (P35557 whole entry, looked up): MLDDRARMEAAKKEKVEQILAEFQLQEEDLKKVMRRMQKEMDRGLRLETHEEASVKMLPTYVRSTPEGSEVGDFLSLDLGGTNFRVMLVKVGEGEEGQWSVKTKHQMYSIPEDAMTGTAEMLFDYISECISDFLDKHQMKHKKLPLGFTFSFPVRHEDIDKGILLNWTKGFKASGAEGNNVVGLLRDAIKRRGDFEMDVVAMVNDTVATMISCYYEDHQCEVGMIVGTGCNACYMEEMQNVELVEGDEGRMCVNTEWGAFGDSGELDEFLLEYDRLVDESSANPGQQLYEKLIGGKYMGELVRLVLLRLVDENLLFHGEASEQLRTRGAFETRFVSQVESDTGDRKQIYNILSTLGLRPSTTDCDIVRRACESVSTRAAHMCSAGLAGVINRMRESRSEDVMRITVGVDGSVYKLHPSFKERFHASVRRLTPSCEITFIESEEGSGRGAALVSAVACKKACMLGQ
# T1 sequence (Q14397 whole entry, looked up): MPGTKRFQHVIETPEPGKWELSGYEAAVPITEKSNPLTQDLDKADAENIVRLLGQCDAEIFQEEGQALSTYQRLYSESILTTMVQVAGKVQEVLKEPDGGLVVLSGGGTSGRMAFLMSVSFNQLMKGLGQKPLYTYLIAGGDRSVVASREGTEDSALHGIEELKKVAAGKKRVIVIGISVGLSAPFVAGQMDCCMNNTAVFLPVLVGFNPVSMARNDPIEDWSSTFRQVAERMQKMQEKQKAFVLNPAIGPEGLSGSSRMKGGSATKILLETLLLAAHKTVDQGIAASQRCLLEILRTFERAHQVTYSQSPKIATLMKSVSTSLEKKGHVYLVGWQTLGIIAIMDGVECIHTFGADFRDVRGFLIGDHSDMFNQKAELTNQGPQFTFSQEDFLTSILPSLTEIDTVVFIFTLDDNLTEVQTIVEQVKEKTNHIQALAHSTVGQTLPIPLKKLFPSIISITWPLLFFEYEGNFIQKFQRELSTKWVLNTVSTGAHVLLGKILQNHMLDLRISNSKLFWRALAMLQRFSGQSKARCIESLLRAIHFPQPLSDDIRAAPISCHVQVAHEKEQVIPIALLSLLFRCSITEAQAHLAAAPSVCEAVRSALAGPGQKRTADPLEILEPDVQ
# How it was run: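 Pin-transferred compounds meet a 15 nM GST-GCK/15 nM FLAG-GKRP/2 uM S6P mix (dispense concentrations). ATP is then added to 0.4 mM final with 5 mM glucose, and the reaction runs 60 min at room temperature. ADP is quantified luminescently.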
# [2] = target: T1, Hexokinase-4 (Homo sapiens) + Glucokinase regulatory protein (Homo sapiens); experiment: qHTS assay for inhibitors of recombinant human GCK-GKRP interaction: HTRF assay (AID 743207);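 further: 0% = DMSO with GCK present and -100% = DMSO wells lacking GCK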
# How it was run: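 HTRF binding of 5 nM GST-GCK and 5 nM FLAG-GKRP with 2 uM S6P in pH 7.1 Hepes buffer (MgCl2, KCl, DTT, Tween 20, BSA). Anti-FLAG XL665 and anti-GST donor added, 60 min at room temperature; 665/615 nm read, normalized to with- and without-GCK controls.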
# [3] = qHTS Assay for Identifying Gametocytocidal Compounds (AID 743244);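 further: on the % scale 0 is the no-effect control and ±100 the full control effect; actives lower the fluorescent signal which means gametocytes are killed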; details: P. falciparum 3D7 stage III-V gametocytes, alamarBlue, 72 h; max response: stronger effect = lower value
# How it was run: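 Using 20,000 stage III–V 3D7 gametocytes per well, compounds were incubated 72 h under 37 °C/5% CO2. Viability was then assessed by 24 h alamarBlue reduction, measured fluorometrically at 525/598 nm.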
# [4] = qHTS profiling for inhibitors of Plasmodium falciparum (3D7) proliferation (AID 743322; call rule not given here;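 further: infected erythrocytes exposed to compound for 72 h before lysis; 100% = DMSO vehicle wells and 0% = 0.29 µM artemisinin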); details: P. falciparum 3D7 proliferation; at 28.7 µM (top of the series)
# How it was run: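 Parasite DNA was quantified by SYBR Green I fluorescence (ex 485, em 535 nm) after overnight lysis in saponin/Triton buffer at room temperature. Cultures at 0.3% parasitemia and 2.5% hematocrit were first exposed to compound for 72 h at 37 C; signals were normalised to artemisinin (0.29 uM) and vehicle wells.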
# [5] = qHTS profiling for inhibitors of Plasmodium falciparum (DD2) proliferation (AID 743323; call rule not given here); details: lower = more inhibition; at 28.7 µM (top of the series)
# How it was run: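 SYBR Green fluorescence (ex 485, em 535 nm) of lysed cultures gives parasite DNA content; wells normalized to artemisinin (0.29 uM) and DMSO controls. Infected red cells: 0.3% parasitemia, 2.5% hematocrit, 72 h, 37 C.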
smiles,measurement,setting,value
N#CCCN,outcome,[1],inactive
same,outcome,[2],inactive
same,max response,[3],15.8% (inactive)
COc1ccc2c(c1)C13CCCCC1C(C2)N(C)CC3 (centres undefined),outcome,[1],inactive
C[C@H](N)CN1CCc2ccc(Br)cc21,outcome,[1],inactive
same,remaining parasite growth % (stronger effect = lower value),[4],99.2%
same,"activity, percent of control",[5],24.2%
C/C(=C\c1csc(C)n1)[C@@H]1C[C@@H]2O[C@]2(C)CCC[C@H](C)[C@H](O)[C@@H](C)C(=O)C(C)(C)[C@@H](O)CC(=O)O1,remaining parasite growth % (stronger effect = lower value),[4],11%
same,"activity, percent of control",[5],13%
